HCV inhibitor: inhibitors of hepatitis C virus infection; Huh7.5.1 HCVcc-Cre infection, luciferase reporter, 44 h; Potency, µM (top dose mostly 41.8 µM), inactives show at the top dose activity change, negative = inhibition, usual class: inhibitors; actives 3.4% (n = 340,000); AID 651820; note: potency is the fitted concentration of half-maximal effect
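After 44 h co-culture of compound, cells and HCVcc-Cre (~0.5 moi), substrate is added for 15 min at room temperature and luciferase measured over 15 sec. Cells were seeded at 1,000/well and pre-cultured 4 h.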
HCMV antiviral: blocks human cytomegalovirus replication. activity change, negative = inhibition, % at 57.5 µM. actives 4.5% (n = 410,000). HFF cells, HCMV-luciferase reporter, 72 h; hits give low values. AID 1259415; in the data active = activity change below about -60%; inconclusive = no clear call, values can overlap the other calls; inactive = above about -39%
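Two compound doses tested in HFFs infected with HCMV-luciferase, MOI 1 PFU/cell, 72 h at 37C. Lysate luminescence read with OneGlo; data normalized against buffer-only and 10uM Salinomycin inhibitor controls.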
Pf growth 48h: P. falciparum growth inhibition at 48 hours (one generation) | P. falciparum luciferase growth in erythrocytes, 48 h | Potency, µM (highest dose often 28.7 µM), for inactives: at the top dose activity change, negative = inhibition, hits mostly inhibitors | actives 5.9% (n = 310,000) | AID 504832; note: potency is the fitted concentration of half-maximal effect
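Read-out is firefly luciferase luminescence from an integrated reporter in P. falciparum, so falling signal marks reduced parasite growth. Infected erythrocytes were at 2% hematocrit and 0.1% parasitemia (final) in Albumax-supplemented RPMI 1640.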
MARV entry inh: blocks Marburg virus binding to or entry into cells; Marburg virus pseudotyped entry inhibition, cell reporter; Potency, µM (highest dose often 37.8 µM), without a hit: at the highest dose activity change, negative = inhibition, usual class: inhibitors; actives 1.8% (n = 300,000); calls by dose curve; tested in HEK293 cells; note: potency is the fitted concentration of half-maximal effect
Pf growth 96h: P. falciparum growth inhibition at 96 hour, primary screen for plastid delayed-death inhibitors; Potency, µM (doses to about 28.7 µM), inactives show at the top dose activity change, negative = inhibition, most hits filed as inhibitors; actives 6.9% (n = 320,000); P. falciparum luciferase reporter growth, 96 h; note: potency is the fitted concentration of half-maximal effect
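Parasite growth measured via integrated firefly luciferase reporter in P. falciparum. Infected erythrocytes at 2% hematocrit, 0.05% parasitemia final were treated 96 hours at 37 C under 5% CO2, and luminescence was read.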
LASV entry inh: blocks Lassa virus binding to or entry into cells | Lassa virus pseudotype entry inhibition, cell reporter | Potency, µM (titrated, usually from 37.9 µM), for inactives: top-dose activity change, negative = inhibition, hits mostly inhibitors | actives 1.2% (n = 300,000) | AID 540256; calls by dose curve; tested in HEK293 cells; note: potency is the fitted concentration of half-maximal effect; nearly all actives have a fitted effect of over 50% in size
* hit, by the source's call; u = inconclusive; x = no result given; [ ] = remark or other dose. Shown are actives, neighbours in structure and some others; about 14% of the full set was active somewhere. Unless noted, calls come from the whole dose curve; as a rule, active = well fitted inhibition curve with a large enough effect; inconclusive = small, poorly fitted or top-dose-only effect, or another doubt; inactive = no such curve, though single readings can be large or run the other way. % is set by controls: 0 for no effect and ±100 for the full control effect.

SMILES	HCV inhibitor	HCMV antiviral	Pf growth 48h	MARV entry inh	Pf growth 96h	LASV entry inh
Cc1cc(NC(=O)CSc2nnc(-c3ccc([N+](=O)[O-])cc3)o2)no1	9%	u	u	x	22%	x
COc1ccc(NC(=O)c2nnn(CC(=O)Nc3ccccc3OC)c2N)c(OC)c1	5%	1	31%	x	15%	x
CCc1ccc(NC(=O)CC2C(=O)N(c3ccc(OC)cc3)C(=O)N2Cc2ccc(OC)cc2)cc1 (stereo unspecified)	x	u	x	x	x	-19%[46.1 µM]
CC(=O)Nc1ccc(CN2CCN(c3cccc(C(F)(F)F)c3)CC2)cc1	22%	11	x	-4%	48%	-7%
CCCCNC(=O)C1(C)CCCCN1Cc1ccc(-c2ccccc2)cc1 (stereo unspecified)	x	-8	x	x	x	x
CCc1cc(C(=O)NNC(=O)CCl)sc1C	-15%	-64*	1µM*	u	1.5µM*	u
COc1ccc(NC(=O)c2cccnc2Cl)c(S(=O)(=O)N2CCOCC2)c1	8%	14	21%	26%	x	1%
CC(=O)Nc1cc2nn(-c3ccccc3)nc2cc1C	10%	190	171%	x	13µM*	x
Cc1ccc(CN2CCSc3ccc(C(=O)N4CCOCC4)cc32)cc1	-23%	x	u	x	-2%	x
CCCc1nc(SCc2ccccn2)c2c(=O)n(C)c(=O)n(C)c2n1	10µM*	u	x	x	-14%	x
COc1ccccc1NC(=O)Cc1nn(C)c(=O)c2ccccc12	u	x	u	u	-20%	0%
O=[N+]([O-])c1ccc(Cl)c(NC2=NCCCCC2)c1	-11%	15	u	-1%[46.1 µM]	9.3µM*	0%
COC(=O)CNC(c1ccccc1)c1cc(Br)ccc1N (stereo unspecified)	14%	10	8%	u	24%	5%[46.1 µM]
CN1CCN(c2ccc([N+](=O)[O-])cc2C(=O)N2CCCCC2)CC1	-7%	12	0%	u	12µM*	-4%
CC(C)CC(c1nnnn1Cc1cccs1)N1CCN(c2nc3ccccc3s2)CC1 (stereo unspecified)	1%	u	12µM*	u	1%	u
COc1ccc2c3c(cccc13)C(=O)N(O)C2=O	u	-60*	13µM*	-30%	15%	-23%
COc1ccc(Cl)cc1NC(=O)c1cc(=O)c2cc(C)cc(C)c2o1	x	10	x	u	x	5%[46.1 µM]
CCCCN(CC)CCCNC(=O)c1ccc2c(c1)N(Cc1ccc(C)cc1)C(=O)c1ccccc1S2	x	-98*	x	x	x	u
COc1ccccc1NC(=O)Cn1c(=O)oc2cc(S(=O)(=O)NCc3ccccc3)ccc21	x	12	x	-15%[46.1 µM]	x	x
COc1ccc(CN2c3cc(S(=O)(=O)N4CCOCC4)ccc3N3CCCC32)cc1 (stereo unspecified)	-3%	28	x	11%	8.3µM*	4%
CCN(CC)C(=O)c1ccc(-c2nnc(Nc3ccc(O)cc3)c3ccccc23)cc1	-26%	-75*	u	x	7%	x
CCOc1ccc(CCNC(=O)Cn2nc(CC)n3c(cc4c(OC)cccc43)c2=O)cc1OCC	x	5	x	-13%[46.1 µM]	x	x
CN(CC(=O)NC1CCCc2ccccc21)S(=O)(=O)c1ccc2c(c1)c(=O)n(C)c(=O)n2C (stereo unspecified)	-9%	-9	x	x	-10%	x
COc1ccccc1CCNC(=O)c1cc(-c2ccccn2)nc2ccccc12	11µM*	-7	12%	-32%	u	-8%
COCc1c(C(=O)NCC(c2ccco2)N2CCCC2)oc2ccccc12 (stereo unspecified)	x	-2	x	x	x	x
COc1ccc(CNC(=O)CSc2cccc3cccnc23)cc1	17%	12	-7%	-12%[46.1 µM]	5%	-18%[46.1 µM]
COc1cccc(CN2CCC(Oc3ccc(C(=O)NCc4ccccn4)cc3)CC2)c1O	-20%	-22	u	x	6.6µM*	x
Oc1ccc(C(O)CNCCCCCCNCC(O)c2ccc(O)c(O)c2)cc1O (stereo unspecified)	x	x	7.6µM*	u	12µM*	-5%

Source: PubChem BioAssay
